# Assay results published in PubChem BioAssay (EPA / NIEHS).
# Inconclusive results are not listed. Activity calls are given as the source filed them. Rule for the calls: active = hit-call score of the fitted dose curve at least 0.9, where 1 is the maximum; inconclusive = response in the unintended direction; inactive = score below 0.9.
# What was measured:
# [1] = biological target: Androgen receptor (Homo sapiens) (UniProt P10275); experiment: ATG_AR_TRANS: Attagene TRANS-FACTORIAL HepG2 Assay for human Androgen Receptor (AR) (AID 2282973); conditions: HepG2 Attagene TRANS-FACTORIAL AR reporter transcription
# Outline: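 HepG2 cells transiently transfected with multiplexed GAL4-UAS reporter units and chimeric NR-Gal4 fusion; 24 h compound exposure. Reporter mRNA measured by RT-PCR, 6-FAM labelling, HpaI digestion and capillary electrophoresis; gain-of-signal fitted relative to DMSO baseline.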
# [2] = biological target: human CYP4F12, CYP4F12 (gene 66002) (UniProt Q9HCS2); experiment: NVS_ADME_hCYP4F12: NovaScreen (NVS) CYP450-related Enzyme Activity (ADME) Assay for human CYP4F12 (AID 2283111)
# Outline: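 Cell-free fluorescence assay of recombinant human CYP4F12 activity on a specific substrate, read 0.5 h after dosing. Primary screen in duplicate at 10 uM, then concentration series for actives; loss of signal fitted against acetonitrile negative control.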
# [3] = biological target: rat Monoamine Oxidase, MAO-B, Peripheral (MAOBP), Maob (gene 25750) (UniProt P19643); experiment: NVS_ENZ_rMAOBP: NovaScreen (NVS) Enzymatic Assay for rat Monoamine Oxidase, MAO-B, Peripheral (MAOBP) (AID 2283242)
# [4] = biological target: human Mitogen-Activated Protein Kinase 1 (MAPK 1), MAPK1 (gene 5594) (UniProt P28482); experiment: NVS_ENZ_hMAPK1: NovaScreen (NVS) Enzymatic Assay for human Mitogen-Activated Protein Kinase 1 (MAPK 1) (AID 2283175)
# Outline: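 Cell-free recombinant human MAPK1 enzymatic assay, fluorescence/electrophoretic mobility shift read at 1 h; loss of signal vs DMSO. Primary screen in duplicate at 25 uM; actives (e.g. ≥30% inhibition) run as concentration-response up to 50 uM.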
# [5] = biological target: human Acetylcholinesterase (AChE), ACHE (gene 43) (UniProt P22303); experiment: NVS_ENZ_hAChE: NovaScreen (NVS) Enzymatic Assay for human Acetylcholinesterase (AChE) (AID 2283129)
# Outline: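 Cell-free colorimetric enzyme-activity assay; compounds read 0.33 hour after dosing, loss of signal vs DMSO baseline. Primary screen in duplicate at 25 uM single concentration, with active compounds retested in concentration series.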
# [6] = biological target: human Matrix Metalloproteinase-1 (MMP1), MMP1 (gene 4312) (UniProt P03956); experiment: NVS_ENZ_hMMP1: NovaScreen (NVS) Enzymatic Assay for human Matrix Metalloproteinase-1 (MMP1) (AID 2283181)
# Outline: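 Human MMP1 enzyme activity measured by fluorescence 1 h after dosing, cell-free, with a specific substrate. Screened in duplicate at 25 uM; hits (e.g. 30% inhibition) run in concentration-response up to 50 uM; loss of signal versus DMSO.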
# [7] = biological target: rat Acetylcholinesterase (AChE), Ache (gene 83817) (UniProt P37136); experiment: NVS_ENZ_rAChE: NovaScreen (NVS) Enzymatic Assay for rat Acetylcholinesterase (AChE) (AID 2283233)
# Outline: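 Rat brain membrane acetylcholinesterase activity measured colorimetrically 0.33 h after compound addition, loss of signal relative to DMSO. Primary screen in duplicate at 25 uM; actives re-run as concentration-response with 50 uM top concentration.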
# [8] = biological target: human Fibroblast Growth Factor Receptor 1 (FGFR1), FGFR1 (gene 2260) (UniProt P11362); experiment: NVS_ENZ_hFGFR1: NovaScreen (NVS) Enzymatic Assay for human Fibroblast Growth Factor Receptor 1 (FGFR1) (AID 2283159);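 for AC50: hits lower the signal so potencies describe inhibitors of the kinase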
# Outline: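 Cell-free recombinant kinase with fluorescent substrate, product separated by electrophoretic mobility shift; read 1 hour after dosing, loss of signal relative to DMSO. Initial screen in duplicate at 25 uM, actives followed in concentration series.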
# [9] = biological target: Protein deacetylase HDAC6 (Homo sapiens) (UniProt Q9UBN7); experiment: NVS_ENZ_hHDAC6: NovaScreen (NVS) Enzymatic Assay for human Histone Deacetylase 6 (HDAC6) (AID 2283164)
# Outline: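 Recombinant human HDAC6 with fluorescent substrate, 1 h; product separated from substrate by electrophoretic mobility shift. Primary screen in duplicate at 25 uM; actives retested singly in concentration-response up to 50 uM, fitted relative to DMSO.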
# [10] = biological target: human Protein Tyrosine Phosphatase Receptor Type C (PTPRC), PTPRC (gene 5788) (UniProt P08575); experiment: NVS_ENZ_hPTPRC: NovaScreen (NVS) Enzymatic Assay for human Protein Tyrosine Phosphatase Receptor Type C (PTPRC) (AID 2283212)
# Outline: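 Yeast-extracted human PTPRC used in a cell-free colorimetric enzyme activity read-out, 1 h after dosing. Primary screen in duplicate at 25 uM; actives rerun in concentration-response up to 50 uM, DMSO as baseline.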
# [11] = biological target: human Tyrosine Protein Kinase Receptor Tie-2 (Tie2), TEK (gene 7010) (UniProt Q02763); experiment: NVS_ENZ_hTie2: NovaScreen (NVS) Enzymatic Assay for human Tyrosine Protein Kinase Receptor Tie-2 (Tie2) (AID 2283225)
# Outline: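 Recombinant human Tie2 kinase activity was read cell-free by fluorescence with electrophoretic mobility shift, 1 hour after dosing. The screen used 25 uM in duplicate, then concentration-response up to 50 uM. Signal loss was scored against DMSO.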
# [12] = biological target: human MET Proto-Oncogene, Receptor Tyrosine Kinase (MET), MET (gene 4233) (UniProt P08581); experiment: NVS_ENZ_hMet: NovaScreen (NVS) Enzymatic Assay for human MET Proto-Oncogene, Receptor Tyrosine Kinase (MET) (AID 2283180)
# Outline: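 Cell-free MET kinase assay using recombinant protein and fluorescent substrate, with mobility-shift separation; read 1 h after dosing. Primary duplicate at 25 uM; actives in singleton concentration-response to 50 uM maximum. Signal loss versus DMSO.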
# [13] = system: rat Monoamine Oxidase, MAO-A, Central (MAOAC), gene 29253; experiment: NVS_ENZ_rMAOAC: NovaScreen (NVS) Enzymatic Assay for rat Monoamine Oxidase, MAO-A, Central (MAOAC) (AID 2283243);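 note: potency refers to inhibition seen as signal drop below DMSO baseline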
# Outline: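 Inhibition of rat brain-derived MAO-A was read by scintillation counting after 1.5 h exposure. Compounds screened first at 25 uM in duplicate, then in dose series if active.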
# [14] = biological target: rat Oxytocin Receptor (OXT), Oxtr (gene 25342) (UniProt P70536); experiment: NVS_GPCR_rOXT: NovaScreen (NVS) G Protein-Coupled Receptor Assay for rat Oxytocin Receptor (OXT) (AID 2283330)
# Outline: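 Radioligand displacement on rat uterine membranes, 1 h incubation, filter-based scintillation counting. Chemicals were screened in duplicate at 25 uM, and those passing threshold were retested in concentration-response up to 50 uM. Loss of binding was fitted versus DMSO.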
# [15] = biological target: Bile acid receptor (Homo sapiens) (UniProt Q96RI1); experiment: NVS_NR_hFXR_Agonist: NovaScreen (NVS) Nuclear Receptor Binding Assay for human Farnesoid X Receptor Agonism (FXR) (AID 2283347)
# Outline: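 Cell-free TR-FRET binding assay with extracted human FXR protein, agonist format, read 1 h after dosing. Primary screen at 25 uM single concentration in duplicate, actives retested in concentration series; gain of signal versus DMSO.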
# [16] = biological target: rat Adenylate Cyclase, Forskolin Stimulated, Adcy5 (gene 64532) (UniProt Q04400); experiment: NVS_ENZ_rACFSKBinding: NovaScreen (NVS) Enzymatic Assay for rat Adenylate Cyclase, Forskolin Stimulated (AID 2283232)
# Outline: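 Rat forebrain membrane preparation, cell-free, read 1 h after dosing by filter-based scintillation counting. Primary screen in duplicate at 25 uM; actives (e.g. ≥30% inhibition) rerun in concentration-response up to 50 uM; fit versus DMSO.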
# [17] = biological target: Voltage-dependent N-type calcium channel subunit alpha-1B (Rattus norvegicus) (UniProt Q02294); experiment: NVS_IC_rCaChN: NovaScreen (NVS) Ion Channel Assay for rat Calcium Channel, Type N (CaChN) (AID 2283317)
# [18] = biological target: Norway rat Vesicular Monoamine Transporter (VMAT2), neurotransmitter transporter, Slc18a2 (gene 25549) (UniProt Q01827); experiment: NVS_TR_rVMAT2: NovaScreen (NVS) Transporter Assay for Norway rat Vesicular Monoamine Transporter (VMAT2), neurotransmitter transporter (AID 2283376);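 note: actives lower the bound radioligand signal below the DMSO level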
# Outline: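 Tissue: rat forebrain extract. Format: competitive radioligand binding, cell-free. Timepoint: 1 h. Readout: filter radiodetection/scintillation. Screen: 25 uM in duplicate, then concentration series for actives. Baseline: DMSO.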
# Sequence of Androgen receptor (Homo sapiens) (P10275 whole entry, looked up, the tested form may be a part): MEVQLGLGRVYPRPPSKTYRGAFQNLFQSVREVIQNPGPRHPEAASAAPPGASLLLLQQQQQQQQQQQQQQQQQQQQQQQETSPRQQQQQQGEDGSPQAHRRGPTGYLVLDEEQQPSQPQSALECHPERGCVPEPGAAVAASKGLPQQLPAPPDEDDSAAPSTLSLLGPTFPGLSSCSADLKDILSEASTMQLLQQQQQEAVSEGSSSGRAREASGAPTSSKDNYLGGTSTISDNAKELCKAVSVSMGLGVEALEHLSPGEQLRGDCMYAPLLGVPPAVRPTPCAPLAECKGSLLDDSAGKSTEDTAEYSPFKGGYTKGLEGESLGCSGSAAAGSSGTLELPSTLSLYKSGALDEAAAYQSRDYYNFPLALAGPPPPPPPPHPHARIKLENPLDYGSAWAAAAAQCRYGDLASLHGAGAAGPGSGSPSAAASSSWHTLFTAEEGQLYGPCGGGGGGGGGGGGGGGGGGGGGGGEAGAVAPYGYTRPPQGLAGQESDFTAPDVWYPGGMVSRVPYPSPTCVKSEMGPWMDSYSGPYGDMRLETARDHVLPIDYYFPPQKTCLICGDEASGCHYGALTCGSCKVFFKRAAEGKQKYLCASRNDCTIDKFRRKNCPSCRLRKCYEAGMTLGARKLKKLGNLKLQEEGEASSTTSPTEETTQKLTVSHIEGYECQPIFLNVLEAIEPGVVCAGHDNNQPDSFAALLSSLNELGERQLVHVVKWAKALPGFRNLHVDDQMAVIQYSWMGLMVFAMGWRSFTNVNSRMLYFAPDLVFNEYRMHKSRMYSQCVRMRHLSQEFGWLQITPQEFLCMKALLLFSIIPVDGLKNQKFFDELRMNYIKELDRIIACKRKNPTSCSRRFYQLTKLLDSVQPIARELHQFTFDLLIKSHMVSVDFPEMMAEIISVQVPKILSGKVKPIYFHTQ
# Sequence of human Fibroblast Growth Factor Receptor 1 (FGFR1), FGFR1 (gene 2260) (P11362 whole entry, looked up): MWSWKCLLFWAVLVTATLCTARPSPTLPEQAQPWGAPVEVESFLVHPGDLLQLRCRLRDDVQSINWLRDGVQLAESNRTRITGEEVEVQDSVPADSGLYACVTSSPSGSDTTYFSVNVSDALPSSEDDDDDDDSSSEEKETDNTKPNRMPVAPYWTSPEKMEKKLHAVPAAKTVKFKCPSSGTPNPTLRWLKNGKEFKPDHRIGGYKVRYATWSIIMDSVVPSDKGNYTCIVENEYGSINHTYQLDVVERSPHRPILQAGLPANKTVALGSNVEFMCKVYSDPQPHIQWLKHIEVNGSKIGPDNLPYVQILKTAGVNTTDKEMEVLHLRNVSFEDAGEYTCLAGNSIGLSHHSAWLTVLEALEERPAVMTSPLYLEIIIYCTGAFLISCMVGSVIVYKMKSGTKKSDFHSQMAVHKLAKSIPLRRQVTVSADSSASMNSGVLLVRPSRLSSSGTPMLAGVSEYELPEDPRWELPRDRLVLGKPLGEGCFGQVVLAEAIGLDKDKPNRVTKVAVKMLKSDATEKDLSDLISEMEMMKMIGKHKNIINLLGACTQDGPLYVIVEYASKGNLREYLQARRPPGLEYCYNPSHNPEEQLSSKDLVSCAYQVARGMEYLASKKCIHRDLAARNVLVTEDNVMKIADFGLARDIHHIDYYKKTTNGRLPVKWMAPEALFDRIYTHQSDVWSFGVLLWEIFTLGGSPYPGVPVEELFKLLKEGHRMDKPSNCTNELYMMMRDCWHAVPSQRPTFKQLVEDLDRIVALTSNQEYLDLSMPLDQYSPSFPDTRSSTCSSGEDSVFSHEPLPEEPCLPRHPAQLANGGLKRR
# Sequence of rat Monoamine Oxidase, MAO-B, Peripheral (MAOBP), Maob (gene 25750) (P19643 whole entry, looked up): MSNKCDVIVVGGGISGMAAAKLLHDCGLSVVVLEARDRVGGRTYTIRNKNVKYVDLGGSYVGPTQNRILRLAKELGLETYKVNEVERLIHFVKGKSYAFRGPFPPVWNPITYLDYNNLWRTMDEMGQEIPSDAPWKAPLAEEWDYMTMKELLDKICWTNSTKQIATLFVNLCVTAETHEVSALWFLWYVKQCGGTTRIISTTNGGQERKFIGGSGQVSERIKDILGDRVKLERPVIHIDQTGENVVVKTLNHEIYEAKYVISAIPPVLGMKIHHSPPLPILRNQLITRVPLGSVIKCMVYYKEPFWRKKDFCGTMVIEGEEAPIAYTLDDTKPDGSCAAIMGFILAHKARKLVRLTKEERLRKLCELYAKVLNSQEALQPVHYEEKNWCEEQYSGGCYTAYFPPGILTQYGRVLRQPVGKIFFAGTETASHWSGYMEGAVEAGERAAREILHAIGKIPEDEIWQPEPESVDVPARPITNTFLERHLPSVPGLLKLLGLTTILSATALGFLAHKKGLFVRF
# Sequence of human Matrix Metalloproteinase-1 (MMP1), MMP1 (gene 4312) (P03956 whole entry, looked up): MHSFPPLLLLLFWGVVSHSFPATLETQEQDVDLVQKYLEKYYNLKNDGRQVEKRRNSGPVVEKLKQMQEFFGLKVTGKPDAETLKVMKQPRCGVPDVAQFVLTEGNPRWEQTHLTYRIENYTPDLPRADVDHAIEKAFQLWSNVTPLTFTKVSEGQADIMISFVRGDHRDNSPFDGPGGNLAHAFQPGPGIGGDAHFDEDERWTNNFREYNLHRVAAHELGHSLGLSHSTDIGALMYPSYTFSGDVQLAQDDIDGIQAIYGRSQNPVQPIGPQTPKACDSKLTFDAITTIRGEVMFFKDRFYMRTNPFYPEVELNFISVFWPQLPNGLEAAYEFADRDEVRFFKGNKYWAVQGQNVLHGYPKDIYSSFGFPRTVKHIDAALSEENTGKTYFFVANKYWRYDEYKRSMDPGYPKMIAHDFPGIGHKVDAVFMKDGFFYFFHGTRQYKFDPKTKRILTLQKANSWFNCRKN
# Sequence of human Acetylcholinesterase (AChE), ACHE (gene 43) (P22303 whole entry, looked up): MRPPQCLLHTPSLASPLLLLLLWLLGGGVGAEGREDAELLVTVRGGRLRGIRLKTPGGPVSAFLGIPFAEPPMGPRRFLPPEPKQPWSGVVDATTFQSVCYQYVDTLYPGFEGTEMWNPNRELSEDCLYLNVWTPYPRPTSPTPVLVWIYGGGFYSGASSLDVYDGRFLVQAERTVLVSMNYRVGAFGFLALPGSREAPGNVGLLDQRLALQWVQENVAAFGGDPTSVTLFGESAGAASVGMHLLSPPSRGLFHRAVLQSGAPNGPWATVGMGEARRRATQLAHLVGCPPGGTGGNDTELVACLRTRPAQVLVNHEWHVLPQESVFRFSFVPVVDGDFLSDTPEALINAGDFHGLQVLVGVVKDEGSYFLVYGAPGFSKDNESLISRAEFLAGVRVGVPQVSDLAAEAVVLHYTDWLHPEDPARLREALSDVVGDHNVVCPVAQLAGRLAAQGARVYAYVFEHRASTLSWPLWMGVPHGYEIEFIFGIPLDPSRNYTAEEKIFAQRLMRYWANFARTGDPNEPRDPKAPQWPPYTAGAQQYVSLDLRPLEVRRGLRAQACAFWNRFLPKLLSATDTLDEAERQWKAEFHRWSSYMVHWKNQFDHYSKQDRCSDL
# Sequence of rat Oxytocin Receptor (OXT), Oxtr (gene 25342) (P70536 whole entry, looked up): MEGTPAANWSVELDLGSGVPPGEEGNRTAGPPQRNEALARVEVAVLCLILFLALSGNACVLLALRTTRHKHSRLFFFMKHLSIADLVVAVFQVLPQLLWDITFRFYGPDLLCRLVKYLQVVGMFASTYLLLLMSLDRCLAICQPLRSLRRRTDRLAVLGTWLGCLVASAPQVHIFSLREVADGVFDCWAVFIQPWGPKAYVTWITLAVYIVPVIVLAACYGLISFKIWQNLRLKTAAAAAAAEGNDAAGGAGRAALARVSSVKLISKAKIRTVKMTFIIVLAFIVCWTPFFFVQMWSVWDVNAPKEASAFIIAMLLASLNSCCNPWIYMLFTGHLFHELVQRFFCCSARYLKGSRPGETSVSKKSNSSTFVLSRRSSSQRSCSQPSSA
# Sequence of human Mitogen-Activated Protein Kinase 1 (MAPK 1), MAPK1 (gene 5594) (P28482 whole entry, looked up): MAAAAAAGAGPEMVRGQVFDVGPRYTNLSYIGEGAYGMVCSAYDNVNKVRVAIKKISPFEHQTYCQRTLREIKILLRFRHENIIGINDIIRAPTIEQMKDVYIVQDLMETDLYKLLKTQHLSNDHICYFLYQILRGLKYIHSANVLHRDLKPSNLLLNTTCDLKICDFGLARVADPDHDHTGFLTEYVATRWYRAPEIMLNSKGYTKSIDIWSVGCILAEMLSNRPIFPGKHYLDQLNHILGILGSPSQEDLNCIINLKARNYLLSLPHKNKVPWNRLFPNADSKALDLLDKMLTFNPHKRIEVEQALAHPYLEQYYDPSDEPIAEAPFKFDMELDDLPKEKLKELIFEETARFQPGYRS
# Sequence of human CYP4F12, CYP4F12 (gene 66002) (Q9HCS2 whole entry, looked up): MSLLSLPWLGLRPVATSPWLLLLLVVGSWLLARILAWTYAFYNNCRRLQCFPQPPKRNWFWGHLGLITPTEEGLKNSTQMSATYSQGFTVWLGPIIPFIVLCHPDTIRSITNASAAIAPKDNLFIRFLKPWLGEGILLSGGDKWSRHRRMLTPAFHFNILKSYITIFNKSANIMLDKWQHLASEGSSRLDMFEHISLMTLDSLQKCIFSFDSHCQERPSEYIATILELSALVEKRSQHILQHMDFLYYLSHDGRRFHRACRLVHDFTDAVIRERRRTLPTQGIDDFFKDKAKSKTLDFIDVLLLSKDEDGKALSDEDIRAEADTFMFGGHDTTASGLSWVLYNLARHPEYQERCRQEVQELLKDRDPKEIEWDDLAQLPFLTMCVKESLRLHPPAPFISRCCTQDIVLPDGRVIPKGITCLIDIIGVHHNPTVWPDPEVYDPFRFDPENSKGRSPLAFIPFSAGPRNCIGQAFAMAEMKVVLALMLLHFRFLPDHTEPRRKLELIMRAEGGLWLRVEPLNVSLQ
compound,measurement,setting,value
NC(=O)c1nc(-c2cccc(-c3cc(F)ccc3OCC(F)(F)C(F)(F)F)c2)n[nH]1,outcome,[1],inactive
same,outcome,[2],inactive
same,outcome,[3],inactive
Cc1ccc(-c2cc(C(F)(F)F)nn2-c2ccc(S(N)(=O)=O)cc2)cc1,outcome,[1],inactive
same,outcome,[4],inactive
CN(C)C(=O)C1(N2CCCCC2)CCN(CC[C@@]2(c3ccc(Cl)c(Cl)c3)CN(C(=O)c3ccccc3)CCO2)CC1,outcome,[1],inactive
same,AC50,[5],4.93 µM (active)
same,AC50,[6],17.1 µM (active)
same,AC50,[7],9.53 µM (active)
Nc1cccc2c(N)cccc12,outcome,[1],inactive
same,outcome,[8],inactive
same,outcome,[9],inactive
same,AC50,[10],5.35 µM (active)
same,outcome,[11],inactive
CCN(Cc1cccnc1)C(=O)c1cccc(Cl)c1[C@]1(C)C(=O)N(Cc2ccc(OC)cc2OC)c2ccc(Cl)cc21,outcome,[1],inactive
same,outcome,[5],inactive
same,outcome,[12],inactive
same,AC50,[6],9.73 µM (active)
same,outcome,[3],inactive
same,AC50,[13],2.51 µM (active)
same,AC50,[14],0.0728 µM (active)
same,AC50,[15],15.1 µM (active)
COCCOC[C@H](CC1(C(=O)NC2CCC(C(=O)O)CC2)CCCC1)C(=O)Oc1ccc2c(c1)CCC2 (stereo partly specified),outcome,[1],inactive
same,outcome,[8],inactive
same,outcome,[4],inactive
same,outcome,[16],inactive
same,outcome,[17],inactive
same,outcome,[14],inactive
Oc1ccc2c(c1)-c1ccccc1C2,outcome,[1],inactive
same,AC50,[8],32.7 µM (active)
same,outcome,[18],inactive
